In experiment [1] the target is Ubiquitin carboxyl-terminal hydrolase 1 (Homo sapiens) (UniProt O94782). Put plainly: Inhibitors of USP1/UAF1: Pilot qHTS (AID 504865).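 Further: rhodamine fluorescence freed from ubiquitin-rhodamine substrate followed over time; top concentration of the series differs between compounds; nearly all actives have a fitted effect of over 35% in size.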 The procedure, abridged: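 Deubiquitinase activity followed as kinetic rhodamine fluorescence release from 150 nM Ub-Rho. 1 nM USP1/UAF1 with compound, after 15 min room-temperature preincubation, in HEPES pH 7.8 buffer containing TCEP, EDTA, BSA and Tween-20.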
Ubiquitin carboxyl-terminal hydrolase 1 (Homo sapiens), sequence (O94782 whole entry, looked up): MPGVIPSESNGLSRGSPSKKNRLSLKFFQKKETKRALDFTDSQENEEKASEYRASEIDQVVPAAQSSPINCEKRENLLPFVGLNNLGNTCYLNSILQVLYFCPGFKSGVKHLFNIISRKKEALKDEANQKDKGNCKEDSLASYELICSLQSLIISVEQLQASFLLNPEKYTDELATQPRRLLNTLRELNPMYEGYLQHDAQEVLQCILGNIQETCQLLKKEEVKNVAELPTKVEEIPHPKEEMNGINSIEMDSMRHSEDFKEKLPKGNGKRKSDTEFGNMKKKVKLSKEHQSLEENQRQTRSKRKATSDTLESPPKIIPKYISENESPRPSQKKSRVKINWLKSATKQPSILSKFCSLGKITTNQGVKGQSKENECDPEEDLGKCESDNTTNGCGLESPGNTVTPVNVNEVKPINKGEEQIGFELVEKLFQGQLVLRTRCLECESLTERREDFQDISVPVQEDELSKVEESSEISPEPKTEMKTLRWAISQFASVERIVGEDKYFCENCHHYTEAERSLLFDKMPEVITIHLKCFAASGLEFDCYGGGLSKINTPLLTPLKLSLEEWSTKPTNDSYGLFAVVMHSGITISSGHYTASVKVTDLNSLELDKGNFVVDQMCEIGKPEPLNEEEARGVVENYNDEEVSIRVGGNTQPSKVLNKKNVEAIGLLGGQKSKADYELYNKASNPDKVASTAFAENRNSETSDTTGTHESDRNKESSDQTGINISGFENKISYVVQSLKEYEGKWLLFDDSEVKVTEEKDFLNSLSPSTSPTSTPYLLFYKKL
For orientation: qHTS replaces the single test concentration by a dilution series.

Experiment [2] in a line: S16 Schwann cell PMP22 intronic element firefly luciferase assay (AID 624032). Further: nearly all actives have a fitted effect of over 30% in size. Further: potency means the concentration at half of the fitted maximal effect. The procedure, abridged:
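Rat S16 Schwann cells stably carrying a PMP22 intronic element-driven Fluc reporter were seeded overnight, then exposed to compounds for 24 h at 37 °C. Luminescence was normalized to PTC124 (positive control) and DMSO (0% activity).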

The subject of experiment [3] is DIV14. Nature of the experiment: qHTS profiling for inhibitors of Plasmodium falciparum proliferation (AID 504749). Further: nearly all actives have a fitted effect of over 60% in size. Further: potency means the concentration at half of the fitted maximal effect. The following applies: P. falciparum in erythrocytes, SYBR Green DNA, 72 h; series mostly up to 28.7 µM. The method in brief: (§1)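 Quantitative HTS: compounds pinned into medium, infected erythrocytes added (0.3% parasitemia, 2.5% hematocrit), 72 h culture at 37 C under 5% CO2. Saponin/Triton lysis with SYBR Green I, overnight RT, then fluorescence read.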

For experiment [4], the system named is ICS. The description is as above. The following applies: P. falciparum in erythrocytes, SYBR Green DNA, 72 h; series mostly up to 28.7 µM. The method in brief:
as §1

The test system of experiment [5] is DFO2036. The description is as above. Conditions: P. falciparum in erythrocytes, SYBR Green DNA, 72 h; series mostly up to 28.7 µM. The procedure, abridged:
as §1

For experiment [6], the system named is W2. The experiment is described as above. Conditions: P. falciparum in erythrocytes, SYBR Green DNA, 72 h; series mostly up to 28.7 µM. The method in brief:
as §1

The nature of experiment [7]: Confirmation and Secondary Assay for Modulators of Hemoglobin Beta Chain Splicing at IVS2 654 locus (AID 910). The method in brief: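 HeLa cells stably carrying EGFP interrupted by mutant beta-globin IVS2-654 intron (CMV-driven) were treated with compound for 2 days at 37C; corrected splicing was scored as total peak GFP intensity per well (488 nm excitation, 500-520 nm emission).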

Experiment [8] in a line: Confirmation and Secondary Assay for Modulators of Hemoglobin Beta Chain Splicing at IVS2 705 locus (AID 930).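 Further: HeLa cells stably expressing the EGFP-705 splicing reporter; GFP fluorescence per well restored by corrected splicing of the IVS2-705 intron in EGFP.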 The procedure, abridged: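 Read-out: total peak GFP fluorescence per well (488 nm excitation, 500-520 nm emission) by laser-scanning cytometry. Cells: HeLa EGFP-705 splicing reporter, 2 days compound exposure in Optimem/2% FCS.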
The target of experiment [9] is Cytochrome P450 3A4 (Homo sapiens) (UniProt P08684). Nature of the experiment: qHTS Assay for Inhibitors and Substrates of Cytochrome P450 3A4 (AID 884). Further: nearly all actives have a fitted effect of over 50% in size. The method in brief: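 Luminescent readout of luciferin produced by CYP3A4 (20 nM) dealkylation of Luciferin-PPXE, 25 uM (its KM). NADPH-driven reaction ran 60 min at RT after 10 min compound preincubation; data scaled to 57 uM ketoconazole as 100% inhibition.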
Cytochrome P450 3A4 (Homo sapiens), sequence (P08684 whole entry, looked up): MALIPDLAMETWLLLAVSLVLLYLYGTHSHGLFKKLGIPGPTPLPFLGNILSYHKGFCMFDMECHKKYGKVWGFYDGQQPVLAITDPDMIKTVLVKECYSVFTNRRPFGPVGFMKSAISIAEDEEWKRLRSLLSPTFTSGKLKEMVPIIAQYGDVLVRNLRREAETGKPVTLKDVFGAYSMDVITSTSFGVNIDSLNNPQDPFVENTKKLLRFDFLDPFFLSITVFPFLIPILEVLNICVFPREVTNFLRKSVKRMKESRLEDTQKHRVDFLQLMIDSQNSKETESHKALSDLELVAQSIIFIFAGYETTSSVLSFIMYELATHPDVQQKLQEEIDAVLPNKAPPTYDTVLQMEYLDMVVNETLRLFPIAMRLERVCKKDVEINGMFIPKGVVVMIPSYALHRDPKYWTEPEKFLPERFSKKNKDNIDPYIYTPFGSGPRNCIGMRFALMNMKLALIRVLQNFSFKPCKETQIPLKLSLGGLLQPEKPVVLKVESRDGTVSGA

Experiment [10] shares this target. Nature of the experiment: qHTS Assay for Activators of Cytochrome P450 3A4 (AID 885). Further: nearly all actives have a fitted effect of over 65% in size. The procedure, abridged:
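Human CYP3A4 dealkylates Luciferin-PPXE to luciferin, which luciferase detection converts to light. Substrate was at its KM (25uM), buffer 200mM KPO4, reaction 60 min at RT.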

Inconclusive results are not listed. Activity calls are given as the source filed them. The call rests on the fitted dose curve; in most records, active means well fitted curve in the direction sought with a large enough effect; inconclusive means small, poorly fitted or top-dose-only effect, or another doubt; inactive means no such curve, though single readings can be large; an effect the other way counts as inactive or inconclusive.

As for `COc1ccc2cc1Oc1cc3c(cc1OC)CC[N+](C)(C)C3Cc1ccc(cc1)Oc1c(OC)c(OC)cc3c1C(C2)[N+](C)(C)CC3` (centres undefined), the Potency result in [1], in experiment [2], in experiment [3] and in experiment [4] was “inactive” in each case.

With `O=C(O)c1ccc(N[C@@H]2OC[C@@H](O)[C@@H](O)[C@@H]2O)cc1`, the Potency entry in experiment [1], in experiment [2], in experiment [5], in [3], in experiment [4] and in [6] was “inactive” each time.

In the case of `CC[C@@]1(O)CC2CN(CCc3c([nH]c4ccccc34)[C@](C(=O)OC)(c3cc4c(cc3OC)N(C)C3[C@@](O)(C(=O)OC)C(OC(C)=O)[C@]5(CC)C=CCN6CC[C@@]43C65)C2)C1` (some centres undefined), the Potency entry in experiment [7], in [8] and in experiment [1] was “inactive” throughout. Also, the Potency in experiment [2] is 510 nM (active); in experiment [3], 4260 nM (active); in experiment [4], 708 nM (active); in experiment [6], 953 nM (active).

For `CO/N=C(/C(=O)N[C@@H]1C(=O)N2C(C(=O)O)=C(CSc3cnns3)CS[C@H]12)c1csc(N)n1`, the Potency result in experiment [1], in [2], in experiment [5], in experiment [3], in experiment [4] and in experiment [6] was “inactive” throughout.

As to `CCCC(=O)Nc1c(I)cc(I)c(C[C@H](CC)C(=O)O)c1I`, the Potency entry in experiment [1], in experiment [2], in [5] and in experiment [4] was “inactive” in each case.

Consider `NC(CSSCC(N)C(=O)O)C(=O)O` (centres undefined), for which the Potency result in experiment [1], in [2], in experiment [5], in experiment [3], in experiment [4] and in experiment [6] was “inactive” throughout.

On to `NCCCCC(N)C(=O)O` (centres undefined), for which the Potency entry in [1], in [2], in experiment [5], in experiment [3], in [4] and in experiment [6] was “inactive” each time.

As to `C[C@@H](O)[C@@H]1C(=O)N2C(C(=O)O)=C([C@H]3CCCO3)S[C@H]12`, the Potency result in [1], in experiment [2], in experiment [3], in experiment [4] and in experiment [6] was “inactive” each time.

Take `NC(=O)c1ncn(C2OC(CO)C(O)C2O)c1N` (centres undefined): the Potency entry in [9], in experiment [7], in [8], in [1], in experiment [2] and in experiment [3] was “inactive” throughout. Further, the Potency entry in experiment [4] and in [6] was “inactive” each time.

In the case of `CC1C(=O)C(=O)C=CN1C` (centres undefined), the Potency result in experiment [1], in experiment [2], in experiment [3], in experiment [4] and in experiment [6] was “inactive” throughout.

Take `NC(=O)OC[C@@H]1[C@H](NC(=O)/C(=N/OCC(=O)O)c2csc(N)n2)C(=O)N1S(=O)(=O)O`: the Potency entry in experiment [1], in experiment [2], in experiment [5], in experiment [3] and in [4] was “inactive” throughout.

For the compound `Nc1ncn(C2C[C@H](O)[C@@H](CO)O2)c(=O)n1` (some centres undefined), the Potency result in [1], in [5], in experiment [3], in experiment [4] and in experiment [6] was “inactive” in each case.

Turning to `O=C(O)C(O)c1ccccc1` (centres undefined), the Potency result in experiment [1], in experiment [2], in experiment [3], in experiment [4] and in [6] was “inactive” each time.

On to `CCN(CC)CC(=O)Nc1c(C)cc(C)cc1C`, for which the Potency result in [1], in experiment [2], in experiment [3] and in experiment [4] was “inactive” each time.

Regarding `CO[C@H]1C[C@@H]2CC[C@@H](C)[C@@](O)(O2)C(=O)C(=O)N2CCCC[C@H]2C(=O)O[C@H]([C@H](C)C[C@@H]2CC[C@@H](O)[C@H](OC)C2)CC(=O)[C@H](C)/C=C(\C)[C@@H](O)[C@@H](OC)C(=O)[C@H](C)C[C@H](C)/C=C/C=C/C=C/1C`, the Potency result in [2] is “inactive”. For the same compound, the Potency in experiment [3] is 1690 nM (active); in [4], 501 nM (active); in experiment [6], 1200 nM (active).

Turning to `Cc1ccc(/C=C2/C(=O)C3(C)CCC2C3(C)C)cc1` (centres undefined), the Potency entry in experiment [1], in [2], in [5], in experiment [3] and in experiment [4] was “inactive” throughout.

For the compound `COC1CC2CCC(C)[C@](O)(O2)C(=O)C(=O)N2CCCCC2C(=O)OC(C(C)CC2CCC(O)C(OC)C2)CC(=O)C(C)/C=C(/C)C(O)C(OC)C(=O)C(C)CC(C)C=CC=C/C=C\1C` (some centres undefined), the Potency in [3] is 1510 nM (active); in experiment [4] it was 891 nM (active); in experiment [6] it was 675 nM (active).

In the case of `Nc1nc(/C(=C/CC(=O)O)C(=O)NC2C(=O)N3C(C(=O)O)=CCSC23)cs1` (centres undefined), the Potency entry in experiment [10], in [7], in [8], in [2], in experiment [3] and in [4] was “inactive” in each case. Further, the Potency entry in [6] was “inactive”.

For the compound `Cc1onc(-c2c(F)cccc2Cl)c1C(=O)NC1C(=O)N2C1SC(C)(C)C2C(=O)O` (centres undefined), the Potency result in [1], in experiment [2], in [5], in [3], in experiment [4] and in experiment [6] was “inactive” each time.

Consider `CCCCCOC(=O)Nc1nc(=O)n(C2O[C@H](C)[C@@H](O)[C@@H]2O)cc1F` (some centres undefined), for which the Potency entry in [1], in experiment [2], in [5], in experiment [3] and in experiment [4] was “inactive” each time.

`Nc1nc(F)nc2c1ncn2[C@@H]1O[C@H](CO)[C@@H](O)[C@H]1O`: the Potency result in [1], in experiment [2], in [3], in [4] and in experiment [6] was “inactive” throughout.

For `Cn1cc(C(=O)[C@@H]2CCc3[nH]cnc3C2)c2ccccc21`, the Potency result in experiment [1], in experiment [2], in experiment [3], in experiment [4] and in [6] was “inactive” each time.

With `CCOC(=O)C(CCc1ccccc1)NC(C)C(=O)N1Cc2cc(OC)c(OC)cc2CC1C(=O)O` (centres undefined), the Potency entry in experiment [1], in experiment [2] and in experiment [5] was “inactive” in each case. Moreover, the values for the Potency in experiment [3] and in experiment [6] were 6010 nM (active) and 5360 nM (active), respectively.

In the case of `C[C@]12CC[C@@H]3c4ccc(O)cc4CC[C@H]3[C@@H]1CCC2OC(=O)CCC1CCCC1` (some centres undefined), the Potency result in experiment [5] and in experiment [3] was “inactive” each time. For the same compound, in [4], the Potency is 12600 nM (active).
